Assay results as given in PubChem BioAssay AID463173 (ICCB-Longwood Screening Facility, Harvard Medical School, 2010).
Among all 52,000 compounds or so, about 4,300 (8.3%) were called active. The full list was thinned out, with actives kept by preference. Unmarked numbers belong to inactive results. Cut-off read from the data, not from the text of the source: active = survival mostly below about 52% (no sharp cut-off); inactive = mostly above about 56%.

Each compound was assayed on DeltatarO mutant (assay: growth inhibition of S. aureus wild type versus tarO mutant, primary screen, teichoic acid synthesis inhibitors, RN4220, OD600 (AID 463173)). Conditions: OD600, 18 h, active compounds read low, screened at 18.75 µg/mL (by protocol).

Row | SMILES | survival
1 | COc1cc(-c2noc(-c3ccc(NCc4ccccc4)c([N+](=O)[O-])c3)n2)cc(OC)c1OC | 79%
2 | CC(C)c1ccc(OCC(=O)N(Cc2cccs2)C2CCS(=O)(=O)C2)cc1 (stereo unspecified) | 51% (active)
3 | Cc1ccc(NC(=O)[C@H](Cc2ccccc2)N2Cc3ccccc3C2=O)cc1F | 84%
4 | Cc1ccccc1-c1noc(-c2ccc(NCc3cccnc3)c([N+](=O)[O-])c2)n1 | 98%
5 | Cc1ccc(C)c(-c2nn(CC(=O)Nc3cc(F)ccc3F)c(=O)c3c2CCCC3)c1 | 41% (active)
6 | Cc1ccc2c(Sc3ccccc3)c(C(=O)NCc3ccccc3F)[nH]c2c1 | 90%
7 | COc1ccc(NC(=O)c2oc3ccccc3c2NC(=O)c2cc3ccccc3o2)cc1 | 89%
8 | Cc1ccc(-c2nc(S(=O)(=O)c3ccc(C)cc3)c(SCC(=O)NC3CCCCC3)o2)cc1 | 51%
9 | CCCn1cnc2cc(NCc3ccccc3OCC)ccc21 | 35% (active)
10 | COc1ccc(-c2onc(C)c2C)cc1S(=O)(=O)N1CCC(C)CC1 | 70%
11 | CC(C)c1ccc(NS(=O)(=O)c2ccc3[nH]cc(C(=O)N4CCCC4)c(=O)c3c2)cc1 | 76%
12 | COC(=O)c1c(NC(=O)COc2ccc(C(C)C)cc2)sc2c1CCCC2 | 47%
13 | CN(C)C(=O)CSc1ccc(-c2ccc(F)cc2)nn1 | 92%
14 | CC(=O)Nc1ccc(S(=O)(=O)NCCc2csc3nc(-c4ccc(Cl)cc4)nn23)cc1 | 70%
15 | CCOC(=O)c1ccc(-n2c(C)nc3c(cnn3-c3ccc(Cl)cc3)c2=O)cc1 | 67%
16 | O=C(O)C1CC(=O)N(CCCN2CCOCC2)C1 (stereo unspecified) | 96%
17 | Cc1ccc(S(=O)(=O)CCc2nnc(NC(=O)C3CCCN3C(=O)NC3CCCCC3)s2)cc1 (stereo unspecified) | 72%
18 | Cc1ccc2c(c1)c1c(c(=O)n(Cc3ccccc3)c(=O)n1CC(=O)Nc1ccccc1C)n2C | 99%
19 | NC(CSC1CCCCO1)C(=O)O (stereo unspecified) | 73%
20 | CCN(CC)CCNC(=O)c1nn(C)c2c1CS(=O)(=O)c1ccccc1-2 | 59%
21 | COc1ccc(C)cc1NC(=O)N1CCC(CN2CCC(C)CC2)CC1 | 91%
22 | Cc1ccc(-c2nn(-c3ccccc3)c3[nH]c(=O)c(CNCCN4CCOCC4)cc23)cc1 | 115%
23 | COc1cccc(CNC(=O)Cn2c(=O)n3nc(-c4cccc(C)c4)nc3c3ccccc32)c1 | 93%

Row | SMILES | survival
24 | COc1ccc(NC(=O)C2Cc3ccccc3CN2S(=O)(=O)c2ccccc2)cc1OC (stereo unspecified) | 94%
25 | C=Cc1ccc(CN2C(=O)N(c3ccc(CC)cc3)S(=O)(=O)c3ccccc32)cc1 | 6% (active)
26 | Cc1c(C(=O)N(C)C)sc2c1c(=O)n(-c1ccc(F)cc1)c(=O)n2Cc1ccccc1C#N | 76%
27 | CCOC(=O)c1sc2ccccc2c1S(=O)(=O)NCc1ccc(F)cc1 | 94%
28 | CC(=O)Nc1cccc(NC(=O)C2CCCN2C(=O)Nc2ccccc2Cl)c1 (stereo unspecified) | 113%
29 | Cc1cccc(CNC(=O)CCCN2C(=O)COc3ccc(C)cc32)c1 | 112%
30 | CCc1c(C)nc2nncn2c1Nc1ccc(Cl)cc1 | 91%
31 | CCOc1ccc(NC(=O)CSc2nnnn2C2CCCC2)cc1 | 68%
32 | COc1ccc(NC(=O)c2cc(C3CC3)nc3c2c(C)nn3-c2ccccc2)c(OC)c1 | 37% (active)
33 | Cc1cc(C)c(S(=O)(=O)Nc2nnc(C(F)(F)F)s2)c(C)c1 | 36% (active)
34 | Clc1ccccc1CNc1nc2ccccc2c2nc(-c3cccnc3)nn12 | 86%
35 | COc1ccc(-c2cc(C(F)F)nc(-n3nc(C)cc3C)n2)cc1 | 91%
36 | CCOC(=O)Cc1cc(=O)[nH]c(/N=C(\N)Nc2ccc3ccccc3c2)n1 | 98%
37 | O=C(Nc1ccccc1O)c1csc2c1CCCC2 | 80%
38 | COc1ccc(NC(=O)CSc2nc3ccccc3nc2N2CCCCC2)cc1 | 18% (active)
39 | Cc1ccc(C)c(N2CCN(S(=O)(=O)c3ccc4c(c3)CC(=O)N4C)CC2)c1 | 125%
40 | CCOC(=O)C1CCN(C(c2ccc(OCC)cc2)c2c(O)cc(C)n(CCOC)c2=O)CC1 (stereo unspecified) | 67%
41 | O=C(NCCc1ccc(Cl)cc1)c1nnc(Cc2ccc(Cl)cc2Cl)o1 | 96%
42 | CCC(C(=O)NCCc1ccc(SC)cc1)n1nc(C)c2c(C)n(-c3ccc(C)cc3)nc2c1=O (stereo unspecified) | 80%
43 | CC(=O)c1cccc(NC(=O)c2cc(-c3ccc4c(c3)OCCO4)on2)c1 | 45% (active)
44 | Cc1ccc(CNC(=O)c2ccc3c(c2)CCN3S(=O)(=O)c2ccccc2)cc1 | 37% (active)
45 | COc1ccc(OCC(=O)Nc2ccc3oc(-c4ccncc4)nc3c2)cc1 | 87%
46 | Cc1c(NC(=O)c2cc(-c3ccc(O)cc3)on2)c(=O)n(-c2ccccc2)n1C | 169%

Row | SMILES | survival
47 | Cc1c(-c2ccccc2)nc2ccccc2c1C(=O)O | 95%
48 | COC(=O)c1cc(S(=O)(=O)N2CCN(c3cc(Cl)ccc3C)CC2)c[nH]1 | 12% (active)
49 | Cc1cc(=O)[nH]c2nnc(SCC(N)=O)n12 | 69%
50 | COc1ccc(NC(=O)CSc2nc3ccncc3[nH]2)c(OC)c1 | 95%
51 | CCc1ccc2[nH]c(=O)c(C(c3nnnn3C(C)(C)C)N3CCc4ccccc43)cc2c1 (stereo unspecified) | 96%
52 | Cc1ccc(N(CC(C)C)S(=O)(=O)c2nnc(NC(=O)c3ccco3)s2)cc1 | 44% (active)
53 | CCc1ccc(C(=O)CC2(O)C(=O)N(CCc3ccccc3)c3ccc(Cl)cc32)cc1 (stereo unspecified) | 19% (active)
54 | O=C(N/N=C/c1ccco1)C1CN(S(=O)(=O)c2ccccc2)CCN1S(=O)(=O)c1ccccc1 (stereo unspecified) | 1% (active)
55 | CCCCCCSc1nc(N)c2c3c(sc2n1)CCCC3C (stereo unspecified) | -7% (active)
56 | CCc1ccccc1N(CC)C(=O)C1CCN(c2ncnc3c2nc2n3CCCCC2)CC1 | 83%
57 | CSc1nn(Cc2cccc(F)c2)c(N(C(C)=O)C(C)=O)c1S(=O)(=O)c1ccccc1 | 84%
58 | CC1CCC2(CC1)Nc1ccccc1S2 (stereo unspecified) | 105%
59 | COc1cc(C2C(C(=O)Nc3ccccc3C)=C(C)Nc3nc(SCc4cc(C)ccc4C)nn32)ccc1O (stereo unspecified) | 105%
60 | COCCNC(=O)CCC(=O)N1Cc2cccc(OC)c2Oc2ncccc21 | 89%
61 | CCOC(=O)COc1ccc(/C=C(\C#N)c2nc3ccc(C)cc3[nH]2)cc1OC | 43% (active)
62 | CCCS(=O)(=O)c1c(S(=O)(=O)CCC)c2cc(C(C)(C)C)ccn2c1C(=O)c1ccccc1 | 118%
63 | COc1cccc(-c2nc(SCc3cc(=O)c4cc(Cl)ccc4[nH]3)n[nH]2)c1 | 94%
64 | Cc1cc(C)cc(Nc2cc(C)nc3nc(-c4ccco4)nn23)c1 | 94%
65 | COc1ccc(-c2nc(C)c(CCNC(=O)c3c(F)cccc3F)s2)cc1 | 84%
66 | Cc1ccc(Nc2ccc(N3CCN(C(=O)c4cccc([N+](=O)[O-])c4)CC3)nn2)cc1 | 85%
67 | O=C(CSc1oc(-c2ccccc2)nc1S(=O)(=O)c1ccc(Cl)cc1)Nc1ccc(F)cc1 | 162%
68 | Nc1nonc1-c1nc2ccccc2n1CC(=O)Nc1cccc(C(F)(F)F)c1 | 95%
69 | Cc1ccccc1Cn1c(=O)n(Cc2ccc3c(c2)OCO3)c(=O)c2oc3ccccc3c21 | 110%

Row | SMILES | survival
70 | CCC(CC)C(=O)Nc1ccc(C(=O)OCc2cc(=O)n3nc(C4CC4)sc3n2)cc1 | 80%
71 | Cc1cc(NC(=O)COc2ccccc2)cc(-c2nc3ccccc3o2)c1O | 94%
72 | O=C(CSC1=Nc2ccccc2C2=NC(Cc3ccccc3)C(=O)N12)Nc1ccccc1 (stereo unspecified) | 74%
73 | COc1ccc(CCCc2nnc(SCC(=O)Nc3ccc(Cl)cc3)o2)cc1 | 92%
74 | COc1ccc(C(=O)Nc2cc(NC(=O)c3ccco3)ccc2OC)cc1Cl | 54%
75 | CCOc1ccc(NC(=O)CNS(=O)(=O)c2ccc(Br)s2)cc1 | 49%
76 | CC(C)CCN(Cc1ccco1)C(=O)c1cc2c(s1)-c1ccccc1OC2 | -4% (active)
77 | COc1ccc(-c2cc(C(F)(F)F)nc(SCC(=O)Nc3ccc(C(C)=O)cc3)n2)cc1 | 59%
78 | COc1cccc(/C=N/n2c(N)nc3ccccc32)c1OC | 82%
79 | O=C(NCCc1ccc(Cl)cc1)c1ccc(CS(=O)(=O)Cc2ccc(F)cc2)o1 | 92%
80 | O=[N+]([O-])c1cc(-c2nc(-c3ccncc3)no2)ccc1NCc1ccccc1 | 109%
81 | CCOc1ccc(CCNC(=O)Cn2ncn3c(cc4ccccc43)c2=O)cc1OCC | 85%
82 | Cc1ccc(-c2c(C(=O)NCCc3ccc(Cl)cc3)oc(=O)c3ccccc23)cc1 | 51%
83 | CCCCNc1cc(N2CCN(C3CCCCC3)CC2)c2noc3c2c1C(=O)c1ccccc1-3 | -5% (active)
84 | Cc1cccc(CSc2nc3c(c(=O)[nH]2)CCC3)c1 | 69%
85 | CCC(Cn1nnc2ccccc2c1=O)NC(=O)Nc1cccc(Cl)c1 (stereo unspecified) | 39% (active)
86 | COC(=O)Cc1c(C)c2cc3c(c(C)c2oc1=O)OCN(CCc1ccc(F)cc1)C3 | 44%
87 | CC(C)c1ccc(NS(=O)(=O)c2ccc3[nH]cc(C(=O)NCCc4ccccc4)c(=O)c3c2)cc1 | 73%
88 | CCc1cccc(C)c1Nc1c(-c2cccc(O)c2)nc2sccn12 | 105%
89 | CCc1ccc(OCC(=O)Nc2c(C(=O)c3ccc(Br)cc3)oc3ccccc23)cc1 | 85%
90 | CCN(CC)CCNC(=O)c1ccc2c(c1)sc1nc(-c3ccc(F)cc3)cn12 | 29% (active)
91 | COc1ccc(Cl)cc1NC(=O)CSC1=Nc2ccccc2C2=NC(CC(=O)NCc3ccc4c(c3)OCO4)C(=O)N12 (stereo unspecified) | 87%
